The record followed here is PubChem BioAssay (EPA / NIEHS).

Inconclusive results are not listed. Active and inactive are the calls of the source. Rule for the calls, unless noted: active = hit-call score of the fitted dose curve at least 0.9, where 1 is the maximum; inconclusive = response in the unintended direction; inactive = score below 0.9.

The nature of test [1]: ATG_TCF_b_cat_CIS: Attagene CIS-FACTORIAL HepG2 Assay for human T-Cell-Factor with beta-catenin (TCF/b-cat) (AID 2282965; active = hit-call score of the fitted dose curve at least 0.9, where 1 is the maximum; inactive = score below 0.9). Particulars: HepG2 TCF/beta-catenin cis-reporter transcription, actives raise or lower the signal. Summed up: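 Measured: reporter mRNA in HepG2 transiently transfected with cis-promoter reporter units, 24 h after chemical addition. Fitting was bidirectional, DMSO as negative control.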

Test [2] in a line: ATG_TGFb_CIS: Attagene CIS-FACTORIAL HepG2 Assay for human Transforming Growth Factor (TGF) (AID 2282967; active = hit-call score of the fitted dose curve at least 0.9, where 1 is the maximum; inactive = score below 0.9). Particulars: HepG2 Attagene CIS TGFb reporter, mRNA transcription; actives raise or lower the signal. Summed up: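 HepG2 cells transiently transfected with cis-promoter-driven multiple reporter units measure endogenous TF activity; reporter mRNA quantified at 24 h by RT-PCR, FAM labeling, HpaI digestion and capillary electrophoresis. Bidirectional fit vs DMSO.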

Test [3] is described as follows: ATG_VDRE_CIS: Attagene CIS-FACTORIAL HepG2 Assay for human Vitamin D Receptor Element (VDRE) (AID 2282968; active = hit-call score of the fitted dose curve at least 0.9, where 1 is the maximum; inactive = score below 0.9). Particulars: HepG2 VDRE cis-reporter transcription, actives raise or lower the signal. A digest of the protocol:
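In transiently transfected HepG2 liver cells, gain or loss of reporter mRNA after 24 h exposure is scored relative to DMSO, using fluorescence detection by capillary electrophoresis of RT-PCR products.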

The target in test [4] is Estrogen receptor (Homo sapiens) (UniProt P03372). In words: ATG_ERa_TRANS: Attagene TRANS-FACTORIAL HepG2 Assay for human Estrogen Receptor alpha (ERa) (AID 2282970). Particulars: HepG2 Attagene TRANS ERa GAL4 reporter, mRNA. Summed up:
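Human liver HepG2, transient transfection of multiple GAL4-UAS reporter units; TRANS format (exogenous NR-Gal4 chimera). 24 h dosing. Readout: reporter mRNA, RT-PCR, 6-FAM primer extension, HpaI digest, capillary electrophoresis. Positive direction vs DMSO.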

The target of test [5] is X-box-binding protein 1 (Homo sapiens) (UniProt P17861). Briefly: ATG_Xbp1_CIS: Attagene CIS-FACTORIAL HepG2 Assay for human X-box Binding Protein 1 (XBP1) (AID 2282972; active = hit-call score of the fitted dose curve at least 0.9, where 1 is the maximum; inactive = score below 0.9). The settings on record: HepG2 XBP1 cis-element reporter, Attagene multiplex; actives raise or lower the signal. Summed up: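 HepG2, transient MRTU transfection (cis-promoter driven), 24 h compound exposure. Total RNA → oligo(dT) RT → PCR → 6-FAM labeling → HpaI cut → CE. Bidirectional fit vs DMSO.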
Sequence of X-box-binding protein 1 (Homo sapiens) (P17861 whole entry, looked up): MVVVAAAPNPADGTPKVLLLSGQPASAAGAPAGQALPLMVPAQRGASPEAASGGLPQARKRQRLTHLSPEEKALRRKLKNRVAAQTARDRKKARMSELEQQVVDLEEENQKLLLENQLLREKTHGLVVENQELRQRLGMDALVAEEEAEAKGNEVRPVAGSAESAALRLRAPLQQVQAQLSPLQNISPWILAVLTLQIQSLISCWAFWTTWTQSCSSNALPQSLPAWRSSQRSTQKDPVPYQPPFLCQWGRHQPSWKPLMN

The nature of test [6]: ATG_M_19_TRANS: Attagene TRANS-FACTORIAL HepG2 Assay for M19 Transcription Factor (Internal Marker) (AID 2282974). Particulars: HepG2 Attagene TRANS-FACTORIAL M19 internal marker reporter. Summed up:
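HepG2 cells transiently transfected with multiple GAL4-UAS reporter transcription units were exposed to chemicals for 24 h. Reporter mRNA was read by RT-PCR, 6-FAM primer extension, HpaI digestion and capillary electrophoresis; gain of signal fitted relative to DMSO.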

Test [7] can be described thus: ATG_GAL4_TRANS: Attagene TRANS-FACTORIAL HepG2 Assay for GAL4 (Internal Marker) (AID 2282976). Particulars: HepG2 Attagene TRANS GAL4 internal marker reporter. A digest of the protocol:
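First, HepG2 cells were transfected with reporter units under GAL4-UAS control. Next, they were treated with chemical for 24 h. Finally, RNA was reverse-transcribed, PCR-amplified, FAM-labelled and resolved by capillary electrophoresis, with induction scored against DMSO.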

In test [8] the target is Hepatocyte nuclear factor 4-alpha (Homo sapiens) (UniProt P41235). Briefly: ATG_HNF4a_TRANS: Attagene TRANS-FACTORIAL HepG2 Assay for human Hepatocyte Nuclear Factor 4 alpha (HNF4a) (AID 2282982). The settings on record: HepG2 HNF4a transactivation reporter, mRNA readout. Summed up:
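Transfected HepG2 reporter cells are dosed for 24 h; reporter RNA is reverse-transcribed, amplified, fluorescently labelled and HpaI-digested before CE sizing. Positive-direction fit against DMSO.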

The nature of test [9]: ATG_M_32_TRANS: Attagene TRANS-FACTORIAL HepG2 Assay for M32 Transcription Factor (Internal Marker) (AID 2282984).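 Note: transcript level of a background control reporter unit measured by RT-PCR and capillary electrophoresis.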 Particulars: HepG2 Attagene TRANS M32 internal marker reporter. A digest of the protocol: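 Using transiently transfected HepG2 cells exposed to test chemicals for 24 h, reporter transcripts are converted to labelled cDNA fragments and quantified by capillary electrophoresis. DMSO defines the activity baseline.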

Test [10] deals with Nuclear receptor subfamily 4 group A member 2 (Homo sapiens) (UniProt P43354). In words: ATG_NURR1_TRANS: Attagene TRANS-FACTORIAL HepG2 Assay for human Nuclear Receptor Related Protein 1 (NURR1) (AID 2282985). Particulars: HepG2 Attagene TRANS reporter, mRNA readout. A digest of the protocol: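 Cells: HepG2, transiently transfected. Exposure: 24 h. Detection: fluorescence of labelled RT-PCR products separated by capillary electrophoresis; upward fit versus DMSO.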
Sequence of Nuclear receptor subfamily 4 group A member 2 (Homo sapiens) (P43354 whole entry, looked up): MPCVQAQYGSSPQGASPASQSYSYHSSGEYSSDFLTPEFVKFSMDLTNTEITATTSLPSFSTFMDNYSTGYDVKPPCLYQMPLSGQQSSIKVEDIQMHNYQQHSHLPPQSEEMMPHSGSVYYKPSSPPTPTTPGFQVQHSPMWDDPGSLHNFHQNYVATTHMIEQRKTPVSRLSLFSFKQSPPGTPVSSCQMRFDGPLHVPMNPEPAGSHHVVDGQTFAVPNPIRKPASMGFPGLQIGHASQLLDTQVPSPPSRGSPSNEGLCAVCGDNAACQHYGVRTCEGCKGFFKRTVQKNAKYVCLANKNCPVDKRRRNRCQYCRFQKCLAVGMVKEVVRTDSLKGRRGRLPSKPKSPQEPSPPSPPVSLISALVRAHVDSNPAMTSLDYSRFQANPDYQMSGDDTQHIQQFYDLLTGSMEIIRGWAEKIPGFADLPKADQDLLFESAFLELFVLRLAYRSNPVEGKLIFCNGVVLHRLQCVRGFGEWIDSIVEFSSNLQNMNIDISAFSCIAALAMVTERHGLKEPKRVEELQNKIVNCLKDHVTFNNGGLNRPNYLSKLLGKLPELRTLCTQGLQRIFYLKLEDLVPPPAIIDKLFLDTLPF

Test [11] concerns the target Transcriptional activator Myb (Homo sapiens) (UniProt P10242). Briefly: ATG_Myb_CIS: Attagene CIS-FACTORIAL HepG2 Assay for human Myeloblastosis (Myb) Proto-Oncogene Transcription Factor (AID 2282986; active = hit-call score of the fitted dose curve at least 0.9, where 1 is the maximum; inactive = score below 0.9). The settings on record: HepG2 Attagene CIS-FACTORIAL Myb reporter transcription; actives raise or lower the signal. A digest of the protocol:
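HepG2 cells were transiently transfected with cis-regulated multiple reporter transcription units reflecting endogenous Myb activity, then exposed to compound for 24 hours. Reporter mRNA was measured by RT-PCR with capillary electrophoresis; bidirectional fitting versus DMSO baseline.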

In test [12] the target is Nuclear receptor subfamily 1 group I member 3 (Homo sapiens) (UniProt Q14994). Briefly: ATG_CAR_TRANS: Attagene TRANS-FACTORIAL HepG2 Assay for human Constitutive Androstane Receptor (CAR) (AID 2282969).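 Note: activators raise reporter mRNA above DMSO so AC50 marks induction.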 The settings on record: HepG2 Attagene TRANS-FACTORIAL CAR reporter. Summed up:
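Readout is reporter mRNA induction, quantified by fluorescent primer extension and capillary electrophoresis after RT-PCR. Cells were HepG2 transiently carrying chimeric NR-Gal4 constructs with GAL4-UAS reporters, treated for 24 h; activity scored upward from DMSO.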

Test [13] has as its target Oxysterols receptor LXR-alpha (Homo sapiens) (UniProt Q13133). Briefly: ATG_LXRa_TRANS: Attagene TRANS-FACTORIAL HepG2 Assay for human Liver X Receptor alpha (LXRa) (AID 2282980). Particulars: HepG2 Attagene TRANS reporter, LXRa transactivation. Summed up:
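Transfect HepG2 with GAL4-UAS multiplex reporter constructs (TRANS format, chimeric receptor-GAL4); treat 24 h; extract RNA, reverse-transcribe, PCR-amplify, FAM-label, HpaI-digest; resolve fragments by capillary electrophoresis. Upward response vs DMSO.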

The target in test [14] is Oxysterols receptor LXR-beta (Homo sapiens) (UniProt P55055). In words: ATG_LXRb_TRANS: Attagene TRANS-FACTORIAL HepG2 Assay for human Liver X Receptor beta (LXRb) (AID 2282981). Particulars: HepG2 Attagene TRANS GAL4-LXRb reporter, mRNA. A digest of the protocol: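 Cells: HepG2, transiently transfected with GAL4-UAS reporter units plus LXRb-Gal4 fusion. Treatment: 24 h. Detection: reporter mRNA by RT-PCR, 6-FAM labelling, HpaI digestion, capillary electrophoresis.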
Sequence of Oxysterols receptor LXR-beta (Homo sapiens) (P55055 whole entry, looked up, the tested form may be a part): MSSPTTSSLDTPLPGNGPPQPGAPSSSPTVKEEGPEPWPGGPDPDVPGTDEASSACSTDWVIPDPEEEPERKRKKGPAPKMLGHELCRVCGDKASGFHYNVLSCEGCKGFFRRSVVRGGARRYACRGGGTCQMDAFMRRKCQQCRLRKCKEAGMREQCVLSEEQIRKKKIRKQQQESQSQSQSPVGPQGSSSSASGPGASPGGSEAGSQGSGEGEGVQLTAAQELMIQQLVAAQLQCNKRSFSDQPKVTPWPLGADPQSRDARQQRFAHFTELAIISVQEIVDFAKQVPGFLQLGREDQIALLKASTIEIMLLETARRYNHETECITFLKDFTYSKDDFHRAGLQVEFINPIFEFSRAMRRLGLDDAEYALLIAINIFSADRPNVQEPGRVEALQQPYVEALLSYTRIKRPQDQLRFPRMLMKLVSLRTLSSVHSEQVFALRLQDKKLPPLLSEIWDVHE

Test [15] can be described thus: ATG_M_06_TRANS: Attagene TRANS-FACTORIAL HepG2 Assay for M06 Transcription Factor (Internal Marker) (AID 2282983).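 Note: reporter transcript level by RT-PCR then capillary electrophoresis fluorescence.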 The settings on record: HepG2 Attagene TRANS M06 internal marker reporter. Summed up: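 Transfect HepG2 with MRTUs → dose compounds 24 h → isolate RNA, oligo(dT) RT → PCR with reporter primers → 6-FAM primer extension → HpaI digest → CE fragment analysis. Positive direction vs DMSO.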

The target in test [16] is Glucocorticoid receptor (Homo sapiens) (UniProt P04150). In words: ATG_GR_TRANS: Attagene TRANS-FACTORIAL HepG2 Assay for human Glucocorticoid Receptor (GR) (AID 2282978).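 Note: activators score as hits since higher reporter transcript over DMSO is fitted.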 The settings on record: HepG2 Attagene TRANS GR reporter, mRNA transcription. A digest of the protocol: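 HepG2 cells transiently transfected with multiplexed reporter units in which chimeric NR-GAL4 proteins drive GAL4-UAS reporters; 24 h compound exposure. Reporter mRNA measured by RT-PCR, 6-FAM labelling, HpaI digestion and capillary electrophoresis; gain-of-signal fitted versus DMSO.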
Sequence of Glucocorticoid receptor (Homo sapiens) (P04150 whole entry, looked up, the tested form may be a part): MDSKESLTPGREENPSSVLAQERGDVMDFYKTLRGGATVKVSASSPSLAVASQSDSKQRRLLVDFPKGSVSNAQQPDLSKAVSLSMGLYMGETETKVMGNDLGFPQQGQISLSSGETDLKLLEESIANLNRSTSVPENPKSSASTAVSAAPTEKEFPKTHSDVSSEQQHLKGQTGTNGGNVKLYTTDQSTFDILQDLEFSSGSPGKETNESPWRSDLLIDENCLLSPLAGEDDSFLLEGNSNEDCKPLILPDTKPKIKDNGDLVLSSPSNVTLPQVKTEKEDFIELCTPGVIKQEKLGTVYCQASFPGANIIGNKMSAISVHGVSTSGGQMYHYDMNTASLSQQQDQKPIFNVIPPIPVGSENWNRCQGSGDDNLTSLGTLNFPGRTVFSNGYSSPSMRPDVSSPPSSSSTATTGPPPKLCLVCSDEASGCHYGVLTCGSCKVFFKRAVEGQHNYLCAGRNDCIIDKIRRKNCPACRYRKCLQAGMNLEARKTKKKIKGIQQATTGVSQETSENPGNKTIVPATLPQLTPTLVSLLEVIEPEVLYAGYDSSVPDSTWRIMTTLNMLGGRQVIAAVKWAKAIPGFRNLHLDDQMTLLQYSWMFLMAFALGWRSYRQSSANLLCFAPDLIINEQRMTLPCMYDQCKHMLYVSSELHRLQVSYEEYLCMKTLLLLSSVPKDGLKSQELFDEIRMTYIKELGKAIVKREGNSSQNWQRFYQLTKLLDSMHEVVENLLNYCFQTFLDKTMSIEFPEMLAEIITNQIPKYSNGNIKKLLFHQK

Test [17] deals with Bile acid receptor (Homo sapiens) (UniProt Q96RI1). Briefly: ATG_FXR_TRANS: Attagene TRANS-FACTORIAL HepG2 Assay for Farnesoid X Receptor (FXR) (AID 2282979).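 Note: hits raise reporter mRNA above DMSO so AC50 marks FXR activation.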 The settings on record: HepG2 Attagene TRANS FXR-GAL4 reporter transcription. Summed up:
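Transient transfection of HepG2 with multiplexed GAL4-UAS reporter units; exogenous FXR-GAL4 chimera. Dose 24 h → TriZol RNA → oligo(dT) RT → PCR, 6-FAM primer extension, HpaI cut → CE. Gain vs DMSO.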

Sequence of Transcriptional activator Myb (Homo sapiens) (P10242 whole entry, looked up): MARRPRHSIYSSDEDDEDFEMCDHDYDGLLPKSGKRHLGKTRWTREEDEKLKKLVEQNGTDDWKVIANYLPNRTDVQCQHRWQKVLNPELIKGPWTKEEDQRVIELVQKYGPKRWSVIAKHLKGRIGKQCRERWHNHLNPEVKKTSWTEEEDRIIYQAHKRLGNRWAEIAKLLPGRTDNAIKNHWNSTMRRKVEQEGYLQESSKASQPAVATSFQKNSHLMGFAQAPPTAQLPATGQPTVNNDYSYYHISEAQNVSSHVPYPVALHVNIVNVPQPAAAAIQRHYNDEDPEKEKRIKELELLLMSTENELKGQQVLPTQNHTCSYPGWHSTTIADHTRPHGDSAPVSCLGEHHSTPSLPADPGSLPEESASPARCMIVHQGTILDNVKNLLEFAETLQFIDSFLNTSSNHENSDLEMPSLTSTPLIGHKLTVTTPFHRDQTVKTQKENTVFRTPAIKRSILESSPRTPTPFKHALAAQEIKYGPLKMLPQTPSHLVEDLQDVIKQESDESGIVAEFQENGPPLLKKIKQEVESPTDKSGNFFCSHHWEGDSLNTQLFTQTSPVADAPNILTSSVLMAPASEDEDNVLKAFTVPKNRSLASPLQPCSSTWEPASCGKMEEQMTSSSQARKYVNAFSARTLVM
Sequence of Estrogen receptor (Homo sapiens) (P03372 whole entry, looked up, the tested form may be a part): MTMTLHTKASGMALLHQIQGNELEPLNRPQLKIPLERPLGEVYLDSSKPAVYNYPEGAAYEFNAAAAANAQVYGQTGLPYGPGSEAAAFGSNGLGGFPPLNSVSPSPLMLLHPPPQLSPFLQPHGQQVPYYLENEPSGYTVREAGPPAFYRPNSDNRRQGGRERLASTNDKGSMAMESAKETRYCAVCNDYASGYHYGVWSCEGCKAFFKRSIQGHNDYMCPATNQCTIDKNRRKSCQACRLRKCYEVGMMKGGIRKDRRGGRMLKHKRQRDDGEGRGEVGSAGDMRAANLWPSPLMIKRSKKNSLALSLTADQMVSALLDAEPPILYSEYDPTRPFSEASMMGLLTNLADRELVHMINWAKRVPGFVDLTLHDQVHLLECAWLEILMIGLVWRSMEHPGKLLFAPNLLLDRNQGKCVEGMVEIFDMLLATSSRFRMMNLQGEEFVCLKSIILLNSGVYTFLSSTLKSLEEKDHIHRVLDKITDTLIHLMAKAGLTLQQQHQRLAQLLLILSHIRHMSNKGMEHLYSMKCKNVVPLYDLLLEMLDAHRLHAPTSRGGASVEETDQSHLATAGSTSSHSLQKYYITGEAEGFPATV
Sequence of Nuclear receptor subfamily 1 group I member 3 (Homo sapiens) (Q14994 whole entry, looked up, the tested form may be a part): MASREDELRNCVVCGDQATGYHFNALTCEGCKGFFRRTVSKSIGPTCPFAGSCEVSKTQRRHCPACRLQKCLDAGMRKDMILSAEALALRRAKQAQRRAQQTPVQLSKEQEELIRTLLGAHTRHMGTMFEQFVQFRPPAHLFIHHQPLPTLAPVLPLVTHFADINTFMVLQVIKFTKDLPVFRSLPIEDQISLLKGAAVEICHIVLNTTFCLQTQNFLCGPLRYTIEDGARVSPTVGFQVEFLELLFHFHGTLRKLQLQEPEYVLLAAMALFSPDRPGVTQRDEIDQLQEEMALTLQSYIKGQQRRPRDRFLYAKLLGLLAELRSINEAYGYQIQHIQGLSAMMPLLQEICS
Sequence of Oxysterols receptor LXR-alpha (Homo sapiens) (Q13133 whole entry, looked up, the tested form may be a part): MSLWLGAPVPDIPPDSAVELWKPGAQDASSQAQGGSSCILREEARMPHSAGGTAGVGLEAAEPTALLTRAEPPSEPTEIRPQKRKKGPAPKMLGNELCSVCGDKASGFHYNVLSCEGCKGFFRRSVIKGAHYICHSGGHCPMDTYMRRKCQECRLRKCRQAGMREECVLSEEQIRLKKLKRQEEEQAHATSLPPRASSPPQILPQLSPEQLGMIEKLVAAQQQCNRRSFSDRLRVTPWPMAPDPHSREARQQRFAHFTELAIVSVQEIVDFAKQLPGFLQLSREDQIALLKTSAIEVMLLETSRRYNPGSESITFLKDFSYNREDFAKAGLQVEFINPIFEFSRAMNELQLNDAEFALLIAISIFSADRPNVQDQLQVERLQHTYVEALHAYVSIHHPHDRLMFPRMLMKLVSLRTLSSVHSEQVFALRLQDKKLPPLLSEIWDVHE
Sequence of Hepatocyte nuclear factor 4-alpha (Homo sapiens) (P41235 whole entry, looked up): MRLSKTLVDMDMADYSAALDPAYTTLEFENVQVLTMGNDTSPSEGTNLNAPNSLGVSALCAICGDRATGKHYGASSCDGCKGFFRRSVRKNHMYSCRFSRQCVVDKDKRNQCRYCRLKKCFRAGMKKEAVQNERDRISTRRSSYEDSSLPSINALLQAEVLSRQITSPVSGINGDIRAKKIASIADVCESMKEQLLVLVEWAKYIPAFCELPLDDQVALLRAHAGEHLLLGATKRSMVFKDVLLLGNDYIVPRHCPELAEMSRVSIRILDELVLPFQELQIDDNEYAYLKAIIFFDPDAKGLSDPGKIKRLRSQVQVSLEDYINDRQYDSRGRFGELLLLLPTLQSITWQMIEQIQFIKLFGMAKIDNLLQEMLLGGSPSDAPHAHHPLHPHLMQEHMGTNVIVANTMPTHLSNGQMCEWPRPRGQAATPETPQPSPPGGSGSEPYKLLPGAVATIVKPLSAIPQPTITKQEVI

For the compound `CC/C=C\CCCCO`, the result in test [1], in [2], in test [3], in [4], in test [5] and in test [6] was inactive. Further, the compound was called inactive in test [7], in [8], in test [9], in test [10] and in test [11].

In the case of `CN(C)C`, the outcome in test [1], in test [2], in test [3], in test [12], in test [4] and in [5] was inactive. Besides, the compound was called inactive in test [6], in test [7], in [13], in [14], in test [9] and in [11].

Turning to `CCCCCCCC1CCCC1=O` (stereo not given), the result in [1], in test [2], in test [4], in [5], in test [7] and in test [15] was inactive. For the same compound, the result in [10] and in test [11] was inactive.

For `CC(=O)Nc1cc(S(=O)(=O)O)cc2cc(S(=O)(=O)O)c(N=Nc3ccccc3)c(O)c12`, the compound was classed as inactive in test [1], in test [2], in test [3], in test [12], in test [4] and in [7]. In addition, the call in test [13], in [14], in [15], in test [9] and in test [11] was inactive.

For the compound `CCCCCCCCCCCCCC(=O)OCC`, the result in test [1], in test [2], in [12], in test [5], in test [6] and in test [13] was inactive. In addition, the call in [15], in [9], in test [10] and in [11] was inactive.

Broadly, the AC50 is the concentration at which the activity in the assay is half-maximal. In the case of `CCCCCCCCCCCCS`, the outcome in [1], in test [2], in test [12], in test [4], in test [5] and in test [7] was inactive. Also, the outcome in test [11] was inactive. In addition, the concentration at half-maximal activity (AC50) in [3] was 42.5 µM (active); in test [6] it was 5.01 µM (active).

For the compound `CCOC(=O)C=Cc1ccccc1`, the result in [1], in test [2], in test [12], in [4], in test [5] and in test [6] was inactive. In addition, the result in [7], in [13], in [9], in test [10] and in [11] was inactive.

Consider `NC(N)=NC(N)=NCCc1ccccc1`, for which the compound was called inactive in test [1], in [2], in test [4], in test [5], in [6] and in [16]. Moreover, the call in test [13], in test [8] and in [11] was inactive.

As for `Cc1ccc(C(C)(C)O)cc1`, the call in test [1], in test [2], in test [3], in [12], in test [4] and in test [5] was inactive. In addition, the compound was classed as inactive in test [16], in [13], in [15] and in [11].

On to `CC1=CCC(C(C)(C)O)CC1` (stereo not given), for which the compound was classed as inactive in test [1], in test [2], in test [4], in [5], in [6] and in [17]. For the same compound, the outcome in [15], in test [10] and in test [11] was inactive.
